Assay outcomes: PubChem, National Center for Advancing Translational Sciences (NCATS)
Sampled rows, rich in hits. Any-hit rate of the full collection: about 2.8%.
Pol beta inh: DNA polymerase beta (human) inhibition | P06746 | Pol beta primer extension/strand displacement, fluorescence kinetic | Potency, µM (highest dose often 114 µM), hits mostly inhibitors | 1.3% of 340,000 active
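Curves were derived by four-parameter Hill fits of normalized qHTS data. The kinetic fluorescent primer-extension read was taken at 0 and 10 min after 50 nM substrate, following a 15 min room-temperature preincubation of 10 nM enzyme with compounds.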
Pol kappa inh-1: inhibitors of human DNA polymerase kappa. Q9UBT6. purified Pol kappa, fluorescent DNA synthesis assay, 10 min. Potency, µM (titrated, usually from 107 µM), actives largely listed as inhibitors. 0.53% of 400,000 active. AID 588579
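Fluorescent qHTS in 1536-well format: enzyme (10 nM) and compound sat 15 min at room temperature before 50 nM substrate (final) was added. Signal taken at 0 and 10 min; no-enzyme buffer wells were negative controls.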
PI5P4K alpha inh: inhibitors of human PI5P4K alpha; max response, %; P48426; AID 652105; 1.2% of 330,000 active; PI5P4Kalpha enzyme, ADP-Glo luminescence, 60 min; stronger effect = lower value; active means max response of -50% or lower; inconclusive means between -30% and -50%; inactive means -30% or higher; further: value at the top dose of about 77 µM
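Human PI5P4Kalpha with substrate in 0.038 M HEPES pH 7.4, 0.28 mM EGTA, 0.1% CHAPS, 5% DMSO; reaction started with 5 microM ATP (final), 60 min at room temperature. ADP formed read by ADP-Glo luminescence.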
Pol eta inh-1: blocks human DNA polymerase eta activity; Q9Y253; recombinant Pol eta, fluorescent DNA replication assay; Potency, µM (series often up to 114 µM), most hits filed as inhibitors; 1.2% of 390,000 active; AID 588591
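Fluorescent replication assay: 50 nM final substrate added after a 15 min room-temperature compound preincubation with 10 nM enzyme. Signal taken at 0 min and again at 10 min.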
WRN helicase inh-1: inhibitors of human WRN helicase | Q14191 | WRN helicase unwinding, fluorescent forked duplex, kinetic | Potency, µM (titrated, usually from 114 µM), hits mostly inhibitors | 0.46% of 360,000 active | AID 651768; further: nearly all actives have a fitted effect of over 55% in size
Target sequence (Q14191 whole entry, looked up): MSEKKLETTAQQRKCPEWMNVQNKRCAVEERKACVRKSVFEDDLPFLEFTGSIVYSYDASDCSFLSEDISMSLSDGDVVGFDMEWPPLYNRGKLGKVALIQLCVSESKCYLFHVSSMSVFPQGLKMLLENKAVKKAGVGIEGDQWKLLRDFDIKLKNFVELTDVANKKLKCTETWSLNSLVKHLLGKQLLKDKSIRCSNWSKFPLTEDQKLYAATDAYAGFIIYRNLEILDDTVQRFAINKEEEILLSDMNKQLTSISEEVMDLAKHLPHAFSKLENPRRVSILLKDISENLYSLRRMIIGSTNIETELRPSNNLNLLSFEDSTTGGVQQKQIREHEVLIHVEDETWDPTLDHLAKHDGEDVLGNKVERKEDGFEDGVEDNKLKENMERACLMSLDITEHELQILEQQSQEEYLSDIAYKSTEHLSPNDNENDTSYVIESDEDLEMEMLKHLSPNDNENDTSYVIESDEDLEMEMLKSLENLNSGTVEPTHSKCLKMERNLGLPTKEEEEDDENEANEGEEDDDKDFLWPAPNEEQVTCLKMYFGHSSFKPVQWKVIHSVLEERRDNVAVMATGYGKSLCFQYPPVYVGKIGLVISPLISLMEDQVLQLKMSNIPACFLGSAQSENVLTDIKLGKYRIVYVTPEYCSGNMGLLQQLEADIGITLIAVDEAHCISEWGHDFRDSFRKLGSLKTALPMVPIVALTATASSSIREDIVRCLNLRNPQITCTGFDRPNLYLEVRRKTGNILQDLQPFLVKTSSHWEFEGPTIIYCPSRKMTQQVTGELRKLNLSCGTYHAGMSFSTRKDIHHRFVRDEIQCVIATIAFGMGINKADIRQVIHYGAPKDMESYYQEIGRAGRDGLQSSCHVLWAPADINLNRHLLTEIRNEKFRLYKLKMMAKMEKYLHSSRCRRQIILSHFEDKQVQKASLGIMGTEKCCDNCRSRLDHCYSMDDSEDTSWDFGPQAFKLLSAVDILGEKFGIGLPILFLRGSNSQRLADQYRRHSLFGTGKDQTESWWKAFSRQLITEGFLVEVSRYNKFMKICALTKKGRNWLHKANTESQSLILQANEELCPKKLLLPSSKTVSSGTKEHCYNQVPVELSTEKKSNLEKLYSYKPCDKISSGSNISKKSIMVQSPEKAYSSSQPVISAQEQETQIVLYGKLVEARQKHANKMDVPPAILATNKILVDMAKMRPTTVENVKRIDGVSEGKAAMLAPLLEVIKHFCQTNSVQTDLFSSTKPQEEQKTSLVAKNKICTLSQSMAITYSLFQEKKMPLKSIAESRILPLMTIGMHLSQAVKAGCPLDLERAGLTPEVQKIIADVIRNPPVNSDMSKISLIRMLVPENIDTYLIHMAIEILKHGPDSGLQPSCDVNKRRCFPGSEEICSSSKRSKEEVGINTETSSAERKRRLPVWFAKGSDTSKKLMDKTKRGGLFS
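Screening of the MLSMR collection measured strand separation of a quenched forked DNA duplex (100 nM) by 20 nM WRN with 2 mM ATP, all final. Compounds were preincubated with enzyme 15 min at room temperature.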
Pol iota inh: inhibitors of human DNA polymerase iota; Q9UNA4; Pol iota fluorescent replication assay, 10 min; Potency, µM (top dose mostly 115 µM), most hits filed as inhibitors; 1% of 390,000 active
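Pol iota at 10 nM preincubated 15 min with compounds at room temperature; reaction started with fluorescent substrate, 50 nM final. Fluorescence read kinetically at 0 and 10 min; buffer-only wells as negative control.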
PGK validate: validation of Trypanosoma brucei phosphoglycerate kinase inhibitors. AID 686980. shares compounds with Pol kappa inh-1. Potency, µM (titrated, usually from 57.5 µM), actives largely listed as inhibitors. TbPGK coupled GAPDH assay, Kinase-Glo luminescence. 79% of 500 active; further: nearly all actives have a fitted effect of over 65% in size
POLI cherry-pick: Inhibitors of human DNA polymerase iota, confirmation | shares compounds with Pol kappa inh-1 | Pol iota primer extension, TAMRA/BHQ fluorescence | Potency, µM, hits mostly inhibitors | 77% of 1,500 active
Pol kappa inh-2: Pol kappa (human) inhibition, cherry-pick confirmation; Potency, µM, hits mostly inhibitors; purified Pol-kappa, fluorescent strand-displacement substrate; AID 720501; shares compounds with Pol eta inh-1; 76% of 920 active
Pol eta inh-2: confirmation of human DNA polymerase eta inhibitors | shares compounds with Pol eta inh-1 | Pol eta primer extension, TAMRA/BHQ fluorescence, 10 min | Potency, µM, hits mostly inhibitors | 64% of 2,600 active | AID 720502
WRN helicase inh-2: confirmation of human WRN helicase inhibitors. 63% of 610 active. WRN helicase DNA unwinding, fluorescence kinetic. shares compounds with WRN helicase inh-1. Potency, µM (doses to about 57.1 µM), usual class: inhibitors; further: nearly all actives have a fitted effect of over 65% in size
TO displacement: DNA binding via thiazole orange displacement. AID 720499. 10% of 610 active. Potency, µM (titrated, usually from 57.1 µM), usual class: inhibitors. thiazole orange DNA binding displacement, fluorescence. shares compounds with WRN helicase inh-1;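 further: drop in dye fluorescence marks compound binding to DNA; nearly all actives have a fitted effect of over 60% in size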
BLM counter: BLM helicase inhibition, WRN selectivity check; AID 720503; shares compounds with WRN helicase inh-1; Potency, µM (highest dose often 57.1 µM), usual class: inhibitors; 60% of 610 active; Recombinant BLM helicase DNA unwinding, red fluorescence; further: nearly all actives have a fitted effect of over 60% in size
A number is an active result; . = inactive; ? = inconclusive; / = no result given; [ ] = another dose, or the depositor's remark. Unless noted, the call rests on the fitted dose curve; in most records, active means well fitted curve in the direction sought with a large enough effect; inconclusive means small, poorly fitted or top-dose-only effect, or another doubt; inactive means no such curve, though single readings can be large; an effect the other way counts as inactive or inconclusive.

SMILES | Pol beta inh | Pol kappa inh-1 | PI5P4K alpha inh | Pol eta inh-1 | WRN helicase inh-1 | Pol iota inh | POLI cherry-pick | Pol eta inh-2 | WRN helicase inh-2 | TO displacement | BLM counter | others
CC1(c2ccc3c(c2)OCO3)NC(=O)N(CC(=O)c2ccc[nH]2)C1=O (stereo not drawn) | / | . | . | . | . | . | / | / | / | / | /
O=C(O)c1ccc(N/N=C/C=C/c2ccc([N+](=O)[O-])o2)cc1 | 3.2µM | 79µM | ? | 22µM | ? | 8.9µM | 38 | 27 | 19µM | ? | 17µM | PGK validate=16µM
O=c1c2ccccc2c(C=Nc2cccc(O)c2)c(O)n1-c1ccc2c(c1)OCO2 | 40µM | . | . | 13µM | . | ? | ? | ? | / | / | /
c1ccc2c(C(c3c[nH]c4ccccc34)c3c[nH]c4ccccc34)c[nH]c2c1 | / | . | / | / | / | . | / | / | / | / | /
COc1cccc2c1C(=O)c1c(O)c3c(c(O)c1C2=O)CC(O)(C(=O)CO)CC3OC1CC(N(C)C)C(O)C(C)O1 (stereo not drawn) | / | ? | . | ? | 3µM | 40µM | 2.7 | 27 | 17µM | . | 27µM | Pol kappa inh-2=34
CC(C)(C)CC(=O)Nc1cc2c3c(c1)CCN3C(=O)CC2 | . | . | . | . | . | . | / | / | / | / | /
Cc1cc(C)c(/C=C/c2onc(C)c2S(=O)(=O)N2CCC(C(=O)Nc3ccc(Cl)c(C(F)(F)F)c3)CC2)c(C)c1 | . | . | / | . | / | . | / | / | / | / | /
NC(=O)Cc1ccc(C(=O)CSc2nnc(-c3ccncc3)n2C2CC2)s1 | / | 79.4µM | -78.2 | 12.6µM | ? | 14.1µM | ? | 75.7 | / | / | /
Cc1ccc2nc(N3C(=O)C(O)=C(C(=O)c4cc5ccccc5o4)C3c3cccs3)sc2c1 (stereo not drawn) | . | . | . | . | ? | . | / | / | / | / | /
Cc1nc(S/C(=C\c2ccc(-c3ccc(C(=O)O)c(Cl)c3)o2)C(=O)O)n[nH]1 | 10µM | 8.9µM | -71 | 5µM | 40µM | 3.2µM | 17 | 5.4 | 1.2µM | ? | 19µM | PGK validate=15µM
Cc1ccc(OCC(=O)c2c(N)n(C)c(=O)n(C)c2=O)c([N+](=O)[O-])n1 | / | 35µM | -50 | 11µM | 45µM | 10µM | 34 | 30 | 17µM | . | 4.8µM | Pol kappa inh-2=11
CCCCC(CC)COS(=O)(=O)O (stereo not drawn) | / | .[19.4 µM] | / | / | / | / | / | / | / | / | /
COc1cc(C=NNc2ccc(S(=O)(=O)Nc3ccccc3C(=O)O)cc2[N+](=O)[O-])ccc1O | / | . | -69 | 50µM | 79µM | ? | 75 | 19 | 24µM | 24µM | 27µM
C=CCn1c(SCC(=O)c2ccc(O)c(O)c2)nnc1-c1ccc(OC)cc1 | / | 45µM | -51 | 10µM | 28µM | 50µM | ? | ? | 17µM | . | ?
COc1ccc(NS(=O)(=O)c2cccc(C(=O)NN=Cc3ccc(O)c(OC)c3)c2)cc1 | / | . | . | . | ? | ? | / | / | ? | . | .
Cc1cc(O)c(Sc2ncn[nH]2)cc1NS(=O)(=O)c1ccc(Cl)cc1 | / | . | . | . | . | . | / | / | / | / | /
COc1ccccc1C(=O)N=Nc1c(O)[nH]c2ccc([N+](=O)[O-])cc12 | . | ? | . | . | . | . | / | / | / | / | /
COc1cc(-c2noc(-c3ccc(NCc4ccco4)c([N+](=O)[O-])c3)n2)cc(OC)c1OC | . | . | / | . | / | . | / | / | / | / | /
